Assay results published in PubChem BioAssay (NCATS).
Results filed as inconclusive are left out. Active and inactive are the calls of the source. Unless noted, calls come from the whole dose curve; as a rule, active = well fitted curve in the direction sought with a large enough effect; inconclusive = small, poorly fitted or top-dose-only effect, or another doubt; inactive = no such curve, though single readings can be large; an effect the other way counts as inactive or inconclusive.

What was measured:
[1] = NS1 protein of Zika virus - qHTS assay to identify small molecule inhibitors in human HEK 293 cells (AID 1347053); note: series mostly up to about 46 µM; nearly all actives have a fitted effect of over 55% in size
Procedure, shortened: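 HEK 293 cells pretreated with compound for 1 h, then infected with ZIKV MR766 (MOI 0.5) for 24 h at 37 C. NS1 detected by TR-FRET with two anti-NS1 antibodies; normalized to uninfected (0%) and infected (100%) wells.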

[2] = qHTS for Inhibitors of the Functional Ribonucleoprotein Complex (vRNP) of Lassa (LASV) Arenavirus: LASV Primary Screen - GLuc reporter signal (AID 1347082; calls by dose curve; tested in HEK293 reporter line; note: series mostly up to about 57 µM; nearly all actives have a fitted effect of over 60% in size)
[3] = qHTS for Inhibitors of the Functional Ribonucleoprotein Complex (vRNP) of Lassa (LASV) Arenavirus: Viability assay - alamar blue signal for LASV Primary Screen (AID 1347083; calls by dose curve; tested in HEK293 reporter line; note: series mostly up to about 57 µM; nearly all actives have a fitted effect of over 80% in size)
[4] = qHTS for Inhibitors of the Functional Ribonucleoprotein Complex (vRNP) of Lymphocytic Choriomeningitis Arenaviruses (LCMV): Viability assay - alamar blue signal for LCMV Primary Screen (AID 1347085; calls by dose curve; tested in HEK293 reporter line; note: series mostly up to about 57 µM; nearly all actives have a fitted effect of over 80% in size)
[5] = molecular target: Nucleoprotein (Lymphocytic choriomeningitis virus (strain Armstrong)) (UniProt P09992); experiment: qHTS for Inhibitors of the Functional Ribonucleoprotein Complex (vRNP) of Lymphocytic Choriomeningitis Arenaviruses (LCMV): LCMV Primary Screen - GLuc reporter signal (AID 1347086; calls by dose curve; note: series mostly up to about 57 µM; nearly all actives have a fitted effect of over 70% in size)
Sequence of Nucleoprotein (Lymphocytic choriomeningitis virus (strain Armstrong)) (P09992 whole entry, looked up): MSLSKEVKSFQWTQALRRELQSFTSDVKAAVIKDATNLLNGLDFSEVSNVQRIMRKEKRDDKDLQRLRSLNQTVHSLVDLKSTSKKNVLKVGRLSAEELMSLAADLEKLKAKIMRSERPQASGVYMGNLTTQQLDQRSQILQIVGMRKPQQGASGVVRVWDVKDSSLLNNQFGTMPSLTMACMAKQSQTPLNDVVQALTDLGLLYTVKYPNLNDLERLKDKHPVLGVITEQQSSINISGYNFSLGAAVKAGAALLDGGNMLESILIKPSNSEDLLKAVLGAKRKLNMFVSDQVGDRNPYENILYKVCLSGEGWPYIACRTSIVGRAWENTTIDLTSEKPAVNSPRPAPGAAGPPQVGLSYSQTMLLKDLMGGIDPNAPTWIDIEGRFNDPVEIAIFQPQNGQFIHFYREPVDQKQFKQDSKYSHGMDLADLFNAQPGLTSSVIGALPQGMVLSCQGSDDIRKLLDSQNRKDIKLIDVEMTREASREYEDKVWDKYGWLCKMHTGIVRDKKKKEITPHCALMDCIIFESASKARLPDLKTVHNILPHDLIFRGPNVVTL

[6] = qHTS of pediatric cancer cell lines to identify multiple opportunities for drug repurposing: Primary screen for TC32 cells (AID 1347089); note: nearly all actives have a fitted effect of over 60% in size
Procedure, shortened: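 TC32 cells, 500-1,000/well in growth medium, compound-treated 48 h at 37 °C; viability from CellTiter-Glo luminescence. Primary screen: MIPE 11-point (0.78 nM–46 µM final), NPC 8-point (0.59 nM–46 µM final); confirmatory at 11-point dilutions.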

[7] = qHTS of pediatric cancer cell lines to identify multiple opportunities for drug repurposing: Primary screen for DAOY cells (AID 1347090); note: series mostly up to about 46 µM; nearly all actives have a fitted effect of over 55% in size
Procedure, shortened: (§1)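 Eight- or eleven-point concentration series, 48 h treatment at 37 degrees C in growth media; readout CellTiter-Glo luminescence. Potency and efficacy were taken from the concentration-response curves.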

[8] = qHTS of pediatric cancer cell lines to identify multiple opportunities for drug repurposing: Primary screen for SJ-GBM2 cells (AID 1347091)
Procedure, shortened: as §1

[9] = qHTS of pediatric cancer cell lines to identify multiple opportunities for drug repurposing: Primary screen for A673 cells (AID 1347092); note: nearly all actives have a fitted effect of over 45% in size
Procedure, shortened: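 A673 cells (500-1,000 cells/well) were treated 48 hours at 37 degrees C with compounds at 11-point (0.78 nM to 46 µM) or 8-point (0.59 nM to 46 µM) dilutions. Viability read by CellTiter-Glo luminescence; concentration-response curves fitted.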

[10] = qHTS of pediatric cancer cell lines to identify multiple opportunities for drug repurposing: Primary screen for SK-N-MC cells (AID 1347093); note: series mostly up to about 46 µM
Procedure, shortened: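 Metabolically active cells were quantified by ATP-dependent luminescence (CellTiter-Glo, 15 min at room temperature) following 48 h treatment. Cells had been plated at 500-1,000 per well and settled for 5 h beforehand.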

[11] = qHTS of pediatric cancer cell lines to identify multiple opportunities for drug repurposing: Primary screen for BT-37 cells (AID 1347094); note: series mostly up to about 57 µM
Procedure, shortened: (§2)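 500-1,000 cells/well; 5 h pre-incubation 37 °C/5% CO2; compound pinned; 48 h; CellTiter-Glo, 15 min RT; luminescence. MIPE 11-pt from 0.78 nM, NPC 8-pt from 0.59 nM final. Bortezomib 2.3 µM final as positive control.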

[12] = qHTS of pediatric cancer cell lines to identify multiple opportunities for drug repurposing: Primary screen for NB-EBc1 cells (AID 1347095)
Procedure, shortened: as §2

[13] = qHTS of pediatric cancer cell lines to identify multiple opportunities for drug repurposing: Primary screen for U-2 OS cells (AID 1347096); note: nearly all actives have a fitted effect of over 50% in size
Procedure, shortened: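 Cells (500-1,000/well) in growth media were settled 5 h at 37 degrees C, then given compounds for 48 h. Viability was read as CellTiter-Glo luminescence. Primary runs used MIPE at 11 points (0.78 nM-46 µM) and NPC at 8 points (0.59 nM-46 µM); follow-ups used 11 points.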

[14] = qHTS of pediatric cancer cell lines to identify multiple opportunities for drug repurposing: Primary screen for Saos-2 cells (AID 1347097); note: nearly all actives have a fitted effect of over 40% in size
Procedure, shortened: as §2

[15] = qHTS of pediatric cancer cell lines to identify multiple opportunities for drug repurposing: Primary screen for SK-N-SH cells (AID 1347098);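 note: DMSO served as neutral control and bortezomib at 2.3 µM as positive control; nearly all actives have a fitted effect of over 65% in size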
Procedure, shortened: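 Cells (500-1,000/well) rested 5 h, then received compounds for 48 h; metabolically active cells were measured by CellTiter-Glo luminescence. Final concentrations spanned up to 46 µM (MIPE, 11-point) or 0.59 nM-46 µM (NPC, 8-point) in primary screens, 11-point in follow-ups.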

Measured: Potency

NP(N)(=O)NC(=O)c1ccc(F)cc1
inactive: all assays above

CC(C)(N)Cc1ccc(Cl)cc1
not listed: [14]
inactive: all other assays above

COc1ccc(C(=O)c2c(C)n(CCN3CCOCC3)c3ccccc23)cc1
inactive: all assays above

CC(C)(C)NCC(O)c1cc(Cl)c(N)c(Cl)c1 (stereo unspecified)
inactive: all assays above

CC(=O)Nc1cc([As](=O)(O)O)ccc1O
inactive: all assays above

CCN(C(C)=O)c1cccc(-c2ccnc3c(C#N)cnn23)c1
not listed: [14]
inactive: all other assays above

OCCOc1ccccc1
inactive: all assays above

CC(C)=CC1C(C(=O)OCc2cccc(Oc3ccccc3)c2)C1(C)C (stereo unspecified)
inactive: all assays above

Cc1ccc2c(c1)C1CN(C)CCC1N2 (stereo unspecified)
not listed: [12] | [14]
inactive: all other assays above

Clc1cccc(N2CCNCC2)c1
inactive: all assays above

CN1CCN(C(=O)O[C@H]2c3nccnc3C(=O)N2c2ccc(Cl)cn2)CC1
inactive: all assays above

CN(C)CCc1ccc(O)cc1
not listed: [14]
inactive: all other assays above

CCN(CC)CCOC(=O)C(O)(c1ccccc1)c1ccccc1
not listed: [14]
inactive: all other assays above

NCCc1cc(O)c(O)cc1O
not listed: [14]
inactive: all other assays above

CN1C(=S)CN=C(c2ccccc2)c2cc(Cl)ccc21
not listed: [14]
inactive: all other assays above

C#CCOC(C(=O)OCCN(C)C)(c1ccccc1)c1ccccc1
not listed: [14]
inactive: all other assays above
